This assay concerns MDA-MB-468 breast. The assay is described as follows: NCI-60 one-dose screen, 48 h (100 = growth as untreated, 0 = no growth, -100 = all killed). Particulars: 10 µM unless noted.

Molecules are shown by their SMILES. Values joined by “and” are separate entries in the source; they are usually repeats but may differ in a detail not shown here. Equal values may be shown once. This is part of a sample that, as a whole, favours compounds with a hit. Of some 83,000 tested, about 20% had one in any assay.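 96-well plates, one dose, 48 hours. Percent growth reported; active if below 10.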 The source holds several records for some structures; these can differ, active in one and inactive in another. Active and inactive are the calls of the source.

From PubChem BioAssay (NCI) come the findings set out here.

Consider `COc1cc(CN2CCC(N3CCCC3=O)c3ccccc32)cc(OC)c1OC` (configuration not stated), for which the growth is 36.3% (inactive). To `S=C(c1ccc2c(c1)OCO2)N1CCN(c2cccc(Cl)c2)CC1` belongs 6.42% (active); to `Nc1c(C(=O)Nc2cccc(Cl)c2)sc2nc3c(cc12)CCCC3`, 74.2% (inactive); to `COc1cc2cc(Oc3ccc(NC(=O)Nc4ccc(Cl)c(Cl)c4)cc3)c(C)nc2cc1OCCN1CCOCC1`, 33.9% (inactive). In the case of `Cn1cc(-c2csc(-c3cn(CCN)c4ccc(Br)cc34)n2)c2cccnc21` it was 28.6% (inactive); in that of `C=C/C(C)=C/C[C@]1(C)[C@H](C)[C@@H](OC(=O)CCC)[C@H](O)[C@@]23C(=C[C@H](OC)C[C@@H]12)[C@@H](OC(=O)CCC)O[C@H]3OC(C)=O`, -69% (active). In the case of `CCOC(=O)c1c2c(n3ccc(NC(=O)OC(C)(C)C)cc13)C(=O)c1ncccc1C2=O` it was -29% (active); in that of `NC(=O)NN=C(C1CC1)C1CC1`, 119% (inactive); in that of `CCOC(=O)C1=C(CCl)N(C)C(=O)NC1c1ccc2c(c1)OCO2` (configuration not stated), 24.1% (inactive).

In the case of `COc1cc(-c2[nH]ncc2Nc2ccc(Cl)cc2)cc(OC)c1OC`, the growth is 55.7% (inactive). In the case of `O=C1CCCc2nc3sc4c(=O)n(-c5ccccc5Cl)nnc4c3cc21` it was 85.9% (inactive); in that of `COC(=O)/C(CCC=C(C)C)=C1\[C@@H](OC(C)=O)C[C@@]2(C)[C@H]1CC(=O)[C@H]1[C@@]3(C)CCC(N4CCCC4)[C@@H](C)[C@@H]3CC[C@@]12C` (some centres not stated), 99.7% (inactive); in that of `Clc1ccc(C2CC(c3cccc(Nc4ccncc4)c3)=NN2c2ccccc2)cc1` (configuration not stated), 61.6% (inactive). With `COc1ccc2c(c1)O/C(=C\c1ccc([N+](=O)[O-])s1)C2=O`, the growth was -1.9% (active). Take `C#CCSc1nnnn1-c1ccccc1`: the growth was 22.3% (inactive). To `CCCOC(=O)C1c2cc3c(cc2CC(C)C1C(=O)OCCC)OCO3` (configuration not stated) belongs 102% (inactive); to `O=C(Nc1ccc(Br)cc1F)c1cc(I)ccc1O`, -1.19% (active); to `OC1CCC(Oc2cccc3cnc(Nc4ccc5nc[nH]c5c4)nc23)CC1` (configuration not stated), -42.4% (active) and 69.7% (inactive). To `N#C/C(=N\Nc1ccc(Cl)cc1)C(=O)Nc1cc(-c2ccccc2)nn1-c1ccccc1` belongs 7.6% (active); to `O=[N+]([O-])c1cnc(Sc2ccncn2)s1`, -63.7% (active). For the molecule `COc1cccc2c1-c1ccccc1C2=O`, the growth was 39.3% (inactive). In the case of `COc1ccc(-c2nc3cc(C(=O)Nc4cc(OC)c(OC)c(OC)c4)ccc3n2C2CCCCC2)cc1` it was 128% (inactive). In the case of `COc1ccc(C2=NNC(c3cc(Cc4ccc(O)c(C5CC(c6ccc(OC)cc6)=NN5)c4)ccc3O)C2)cc1` (configuration not stated) it was 65% (inactive). To `CC(=O)OC1/C=C\CC/C=C\C1` (configuration not stated) belongs 109% (inactive); to `N#C/C(=C\c1ccc(-c2ccc(Cl)cc2)o1)c1ccc(Cl)cc1`, 82.2% (inactive). Regarding `Nc1c(C(=O)Nc2ccccn2)sc2nc3c(cc12)C(=O)CCC3`, the growth is 7.45% (active). In the case of `CNC(=O)c1cc(Oc2cccc3nc(NC(=O)Nc4cc(C(F)(F)F)cc(C(F)(F)F)c4)ccc23)ccn1` it was 32% (inactive); in that of `CN1C(=O)N(C)C2C1NN=c1s/c(=C\c3ccccn3)c(=O)n12` (configuration not stated), 88.8% (inactive); in that of `CC(=O)C(C)Cc1cc2c(cc1C)C(C)(C)CCC2(C)C` (configuration not stated), 97.6% (inactive). In the case of `CCCC(C)c1ccc(OCCCCCCN2CCNCC2)cc1` (configuration not stated) it was -58.5% (active); in that of `Cn1nc(C(F)(F)F)c(-c2ccc(Cl)c(C(F)(F)F)c2)c1-c1ccc(OCc2ccc(Cl)cc2)cc1O`, -18.7% (active); in that of `CC(=O)OC[C@]12CC[C@H]3[C@@H](C[C@H]4O[C@]45CC=CC(=O)[C@]35C)[C@]1(O)CC[C@@]2(O)[C@@](C)(O)C1CC(C)=C(C)C(=O)O1` (some centres not stated), -52.8% (active). `O=C(C(=O)c1cc(Br)ccc1O)c1cc(Br)ccc1O`: the growth was 29.5% (inactive). In the case of `Cc1nn(-c2ccc(Cl)cc2)c2ncnc(N/N=C/c3cccc([N+](=O)[O-])c3)c12` it was 117% (inactive); in that of `Cc1ccc(/C=C/C(=O)c2cccc(OCCCOc3cccc(C(=O)/C=C/c4ccc(C)cc4)c3)c2)cc1`, 89.9% (inactive). In the case of `Nc1nc(N)c2cc(CNc3ccc(Cl)c(Cl)c3)ccc2n1`, the growth is -75.3% (active). To `COc1ncc(-c2ccc3ncnc(Nc4cccc(Cl)c4)c3c2)cc1NS(=O)(=O)C1CC1` belongs -43.9% (active); to `COc1ccc(-c2nnc(SCC(=O)NC3=NN=C(c4ccccc4)CS3)o2)cc1`, 105% (inactive); to `O=C(NC1CCN(Cc2ccccc2)CC1)c1cc(-c2cccnc2)nc2ccc(Cl)cc12`, 54.7% (inactive). In the case of `O=C(Nc1ccccc1S)c1ccccc1` it was 115% (inactive); in that of `Cn1c2ccccc2c2c(OC(=O)c3ccccc3)c3c(nc21)-c1ccccc1C3`, 100% (inactive).

Take `O=[N+]([O-])c1cccc(-c2nc(-c3ccc(Cl)cc3Cl)cn2-c2ccccc2)c1`: the growth was 22.2% (inactive). In the case of `Cc1cc(C(=O)c2ccccc2)c(C)c2c1[nH]c1ccc(Cl)cc12` it was -7.26% (active). To `Nc1ncc(-c2ccc3ncnc(N4CCc5cc(F)c(Cl)cc54)c3c2)cc1C(F)(F)F` belongs -26.1% (active); to `C#C[C@]1(O)CC[C@H]2[C@@H]3CC=C4c5nc(Nc6ncccn6)sc5CC[C@]4(C)[C@H]3CC[C@@]21C`, 75.5% (inactive).

On to `O=S(=O)(Oc1ccc(-c2cn3ccsc3n2)cc1)c1cccc(C(F)(F)F)c1`, for which the growth is 92.9% (inactive).

As for `COC(=O)[C@@H](NC(=O)NC(=O)NC(=O)CI)C(C)C`, the growth is 71.6% (inactive). In the case of `Cc1cc(N(CCNc2ccnc3cc(Cl)ccc23)Cc2ccc3c(c2)OCO3)nc(N2CCCC2)n1` it was -39.4% (active).

For the molecule `O=C(c1ccccc1)C(Br)C(Br)c1cccc([N+](=O)[O-])c1` (configuration not stated), the growth is -66.4% (active).

Regarding `CCNCCNc1cc(-c2ccc(C(F)(F)F)cc2)c(C#N)c2nc3ccccc3n12`, the growth is -73.6% (active). To `CC1(C)CC[C@]23CC[C@]4(C)[C@H](CC[C@@H]5[C@@]6(C)CC[C@H](N)C(C)(C)[C@@H]6CC[C@]54C)[C@H]2[C@H]1OC3` belongs 0.703% (active); to `CC(=O)Oc1cc(C(C)C)c(OCCN(C)C)cc1C`, 110% (inactive) and 104% (inactive); to `COc1nc2c(cc1S(=O)(=O)c1ccccc1)CCc1c-2cnn1-c1ccccc1Cl`, 40.4% (inactive).

Consider `O=C(CN1CCN(c2cc3c(cc2F)c(=O)c(C(=O)N/N=C/c2ccccc2)cn3C2CC2)CC1)N/N=C\c1ccccc1`, for which the growth is 85.4% (inactive). To `COc1cccc(-c2nn(-c3ccccc3)cc2-c2ccnc(NCCCO)c2)c1` belongs 23.8% (inactive). In the case of `Cc1nc([P+](c2ccccc2)(c2ccccc2)c2ccccc2)c(Sc2sc(-c3ccccc3)nc2[P+](c2ccccc2)(c2ccccc2)c2ccccc2)o1` it was -31.6% (active); in that of `O=C(O)c1cn(C2CC2)c2cc(N3CCN(C(=O)N(c4ccccc4)c4nc(-c5ccccc5)cs4)CC3)c(F)cc2c1=O`, -0.856% (active); in that of `O=C(CN1CCN(c2cc(=O)n(-c3ccccc3)c3ccccc23)CC1)Nc1nc(-c2ccccc2)cs1`, 13.3% (inactive). In the case of `c1ccc2c(NCCCN3CCOCC3)c3oc4ccccc4c3nc2c1` it was -53.6% (active); in that of `CC(=O)c1ccc(Nc2nc(Cl)nc(Oc3c(Cl)cccc3Cl)n2)cc1`, 93.3% (inactive). As for `CNC(=O)c1cc(-n2ccc3cc(NC(=O)c4ccc(N5CCOCC5)c(C(F)(F)F)c4)ccc32)ccn1`, the growth is 71.6% (inactive). In the case of `Nc1cc(F)ccc1NC(=O)c1ccc(NC(=O)C/C=C/c2cccnc2)cn1` it was -27.4% (active). To `CCc1cc2c(c3ccc(C(=O)CBr)cc13)CCCC2` belongs 111% (inactive); to `Cc1onc(-c2ccccc2)c1C(=O)N/N=C/c1cc(Cl)cc(Cl)c1O`, 24.7% (inactive); to `NC(N)=N/N=C/c1ccc(Br)cc1`, 8.33% (active). In the case of `COc1ccc(OC)c(NCC(=O)n2nc(/C=C\c3ccc(O)c(OC)c3)cc2/C=C\c2ccc(O)c(OC)c2)c1` it was 12.1% (inactive); in that of `Cc1ccc(C(=O)N2C/C(=C/c3ccc(F)cc3)C(=O)/C(=C/c3ccc(F)cc3)C2)cc1`, 79.5% (inactive); in that of `COc1ccc(C/C(C)=C(/c2ccc(OCCN3CCCCCC3)cc2)c2ccc(OC(=O)NCc3ccccc3)cc2)cc1`, 83% (inactive). In the case of `O=C(c1ccccc1)C(Br)[N+](=O)[O-]` (configuration not stated), the growth is 114% (inactive). To `O=C(Nc1ccc(F)cc1F)c1cc(Br)ccc1O` belongs -19.6% (active); to `Cc1c2cc[nH]c(=O)c2c(C)c2c1[nH]c1cc(OCCN3CCN(C)CC3)ccc12`, -12.4% (active); to `CN(C)c1ccc(N)c2ccccc12`, 57.8% (inactive). For `CCOC(=O)c1cc(C(=O)c2ccc(Cl)cc2)n2ccc(-c3cc[n+](CC(=O)c4ccc(OC)cc4)cc3)cc12`, the growth is 70.7% (inactive). In the case of `O=C(Nc1ccc(N=Cc2ccccc2O)cc1)NC1C=c2ccccc2=CC1` (configuration not stated) it was 87.1% (inactive); in that of `Cc1cn(-c2cc(NC(=O)c3ccc(C)c(Nc4nccc(-c5cccnc5)n4)c3)cc(C(F)(F)F)c2)cn1`, 37.2% (inactive). `CSc1nc(Nc2ccc(S(=O)(=O)Nc3ccon3)cc2)c(C#N)c(-c2ccc(Cl)cc2)n1`: the growth was 93.1% (inactive). In the case of `CN1CCN(C)c2cncc(Br)c2C1=O` it was 106% (inactive); in that of `Cc1cc(C)n(Cc2cc(C(C)(C)C)cc(C(C)(C)C)c2)c(=O)c1C#N`, 97.4% (inactive); in that of `CC(C)CSc1nc(N)nc2c1ncn2C1OC(CO)C(O)C1O` (configuration not stated), 96.5% (inactive). To `COc1ccc(/C=C/c2nc(Nc3ccc(Cl)cc3)c3ccccc3n2)cc1` belongs 28.1% (inactive). In the case of `O=[N+]([O-])c1ccc2c(c1)Cc1cc(I)ccc1-2`, the growth was 105% (inactive). To `CC(C)(C)c1ccc(C(=O)Nc2sc3cc(O)ccc3c2C(N)=O)cc1` belongs 46.8% (inactive).
